From PubChem BioAssay (Tox21)
Records with an inconclusive call do not appear. Calls of active or inactive are those of the source. Calls follow the shape of the dose curve; as a rule, active = well fitted cell-killing curve with a large enough effect in the repeat runs; inconclusive = weak or mixed curves; inactive = flat fitted curve, though single readings scatter.

Assay: qHTS assay to identify small molecule antagonists of the TGF-beta/Smad signaling pathway - cell viability counter screen (AID 1346824); also: nearly all actives have a fitted effect of over 50% in size
Settings: SBE-bla HEK293T viability, CellTiter-Glo luminescence; series mostly up to 76.8 µM; viability change, negative = cytotoxic: at the top concentration
Description: U.S. Tox21 Program National Center for Advancing Translational Sciences [NCATS] NIH Chemical Genomics Center [NCGC] U.S. Environmental Protection Agency [EPA] National Institutes of Environmental Health Sciences [NIEHS] National Toxicology Program [NTP] U.S. Food and Drug Administration [FDA] Tox21 Assay Overview: Transforming growth factor beta (TGF-beta) superfamily consists of a large number of structurally related dimeric proteins that act as hormones or local mediators in regulating a wide range of biological functions. This superfamily includes TGF-betas themselves, the bone morphogenetic proteins (BMPs) and the activins. These ligands induce oligomerization of serine/threonine receptor kinases and phosphorylate the cytoplasmic signaling molecules of Smad protein family. CellSensor SBE-bla HEK 293T cell line (Life Technologies, Carlsbad, CA), responsive to TGF-beta was used to screen Tox21 10K compound library for identification of agonists/antagonists of the Smad signaling pathway. This cell line contains a beta-lactamase reporter gene under control of the Smad binding element (SBE) stably integrated into HEK 293T cells. Also cytotoxicity of the compounds was tested in parallel by measuring the cell viability using CellTiter-Glo assay system in the same wells.
Tox21 Assay Protocol Summary: SBE-bla HEK 293T cells were dispensed at 4,000/well in 5 uL of assay medium into black wall/clear-bottom 1536-well plates using a Multidrop Combi (ThermoFisher Scientific, Waltham, MA) dispenser. After the assay plates were incubated at 37 C and 5% CO2 for an overnight, 23 nL of compounds dissolved in DMSO, positive controls or DMSO only was transferred to the assay plate by a Pintool station (Kalypsys, San Diego, CA). Compound transfer was followed by the addition of 1 uL of 0.25 ng/mL TGF-beta1 or assay buffer using two separate tips of Flying Reagent Dispenser (FRD, Aurora Discovery, San Diego, CA). The assay plates were incubated at 37 C and 5% CO2 for 5 hr. One uL of LiveBLAzer B/G FRET substrate (Life Technologies) was added using a Flying Reagent Dispenser (FRD, Aurora Discovery, San Diego, CA) and the plates were incubated at room temperature for 2 hr. Fluorescence intensity (405 nm excitation, 460 nm and 530 nm emissions) was measured using an Envision plate reader (PerkinElmer, Shelton, CT). For cytotoxicity read, 4 uL of CellTiter-Glo reagent (Promega Corporation, Madison, WI) was added to each well of the assay plates using FRD. After 30 min incubation at room temperature, the luminescence intensity was measured using ViewLux plate reader (PerkinElmer).
% is scaled to controls: 0 for no effect and ±100 for the full control effect.

SMILES	viability change, negative = cytotoxic
O=C(NC1CCN(CCc2c[nH]c3ccccc23)CC1)c1ccccc1	0.616% [at 35.3 µM] (inactive)
Nc1ccc(F)cc1F	4.51% (inactive)
CCCCCCCCCCCCCCCCC(=O)O	5.93% [at 35.3 µM] (inactive)
Cc1nc(C)c(C)nc1C	2.29% (inactive)
Nc1ccc(C(=O)Oc2ccccc2)c(O)c1	-5.39% [at 35.3 µM] (inactive)
CCCOC(C)=O	-3.44% (inactive)
CC[C@H](NC(C)C)[C@H](O)c1ccc(O)c2[nH]c(=O)ccc12	6.16% [at 35.3 µM] (inactive)
S=c1[nH][nH]c(=S)s1	-9.06% (inactive)
C=CC(C)(O)CC/C=C(/C)CCC=C(C)C (stereo not given)	3.24% (inactive)
CCCCOc1ccc(N)cc1	-0.489% (inactive)
CC(Cc1ccccc1)(NC(=O)CN)c1ccccc1 (stereo not given)	-3.81% [at 35.3 µM] (inactive)
C/C(=C\C(C)CC(C)CC(C)C)C1CC(=O)OC1=O (stereo not given)	12.2% (inactive)
COc1ccc(/C(C)=C/C(=O)O)c(OC)c1	-2.04% [at 35.3 µM] (inactive)
O=C(Cl)c1ccc(F)c(Cl)c1	9.93% (inactive)
COc1ccc(/C=C/S(=O)(=O)NC(=O)c2ccc(C)cc2Cl)cc1	12.7% (inactive)
CC1(C)CC(=O)CC(C)(C)N1	-3.55% (inactive)
CC(C)CCCCCOC(=O)CS	10.2% (inactive)
O=C(C1CCCCC1)N1CC(=O)N2CCCc3ccccc3C2C1 (stereo not given)	-9.59% [at 35.3 µM] (inactive)
NC(=O)c1cc[n+](CC2=C(C(=O)[O-])N3C(=O)[C@@H](NC(=O)Cc4cccs4)[C@H]3SC2)cc1	11.7% [at 35.3 µM] (inactive)
COC(=O)/C=C/C(C)=C\C=C\C(C)=C\C=C\C=C(C)\C=C\C=C(C)\C=C\C(=O)O	-11.5% (inactive)

SMILES	viability change, negative = cytotoxic
Clc1cc(Cl)c2c(c1)N=C1CCCCCN1C2	-4.29% [at 35.3 µM] (inactive)
c1ccc(CCNc2nc(-c3ccccc3)cs2)cc1	-4.68% [at 35.3 µM] (inactive)
Clc1nc2ccccc2nc1Cl	12.8% (inactive)
CCC1=C(C)CN(C(=O)NCCc2ccc(S(=O)(=O)NC(=O)NC3CCC(C)CC3)cc2)C1=O (stereo not given)	4.93% [at 35.3 µM] (inactive)
O=C(c1ccc(Cl)cc1)c1ccc(Cl)cc1	-2.24% (inactive)
O=C(OCCN1CCOCC1)c1cccnc1Nc1cccc(C(F)(F)F)c1	1.03% [at 35.3 µM] (inactive)
CCCC1CCCC(=O)O1 (stereo not given)	8.73% (inactive)
CC1(COc2ccc(CC3SC(=O)NC3=O)cc2)CCCCC1 (stereo not given)	-1.82% [at 35.3 µM] (inactive)
O=[N+]([O-])c1cccc(I)c1	0.241% (inactive)
COC(=O)c1cc(Cl)ccc1[N+](=O)[O-]	5.45% (inactive)
N#CCCCC(C#N)CCC#N (stereo not given)	1.56% (inactive)
Nc1nc(Cl)nc2c1ncn2[C@H]1C[C@H](O)[C@@H](CO)O1	15.9% (inactive)
O=[N+]([O-])c1ccccc1CCO	4.37% (inactive)
Nc1cccc2c(=O)[nH][nH]c(=O)c12	-5.57% (inactive)
CCOc1ccccc1O	3.54% (inactive)
CCN(CCCCOC(=O)c1ccc(OC)c(OC)c1)C(C)Cc1ccc(OC)cc1 (stereo not given)	-6.28% [at 35.3 µM] (inactive)
O=C(O)c1ccccc1[N+](=O)[O-]	-6.15% (inactive)
Cc1ccc(NC(=O)c2ccc(CN3CCN(C)CC3)cc2)cc1Nc1nccc(-c2cccnc2)n1	3.8% [at 35.3 µM] (inactive)
O=C1c2ccccc2C(=O)C1c1ccc2cc(S(=O)(=O)O)cc(S(=O)(=O)O)c2n1	17.4% (inactive)
CCCc1nc(C)c2c(=O)[nH]c(-c3cc(S(=O)(=O)N4CCN(CC)CC4)ccc3OCC)nn12	18.6% [at 35.3 µM] (inactive)
